# FLuc counter = inhibits or activates purified firefly luciferase, miR-21 counter-screen; P08659; actives 6.9% (n = 360,000); purified FLuc, Km substrates, luminescence inhibition; Potency, µM (titrated, usually from 57.5 µM), without a hit: at the top dose activity change, negative = inhibition, most hits filed as inhibitors;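 also: plate controls were vehicle for no effect and reference inhibitor for full effect; nearly all actives have a fitted effect of over 55% in size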
# Target sequence (P08659 whole entry, looked up): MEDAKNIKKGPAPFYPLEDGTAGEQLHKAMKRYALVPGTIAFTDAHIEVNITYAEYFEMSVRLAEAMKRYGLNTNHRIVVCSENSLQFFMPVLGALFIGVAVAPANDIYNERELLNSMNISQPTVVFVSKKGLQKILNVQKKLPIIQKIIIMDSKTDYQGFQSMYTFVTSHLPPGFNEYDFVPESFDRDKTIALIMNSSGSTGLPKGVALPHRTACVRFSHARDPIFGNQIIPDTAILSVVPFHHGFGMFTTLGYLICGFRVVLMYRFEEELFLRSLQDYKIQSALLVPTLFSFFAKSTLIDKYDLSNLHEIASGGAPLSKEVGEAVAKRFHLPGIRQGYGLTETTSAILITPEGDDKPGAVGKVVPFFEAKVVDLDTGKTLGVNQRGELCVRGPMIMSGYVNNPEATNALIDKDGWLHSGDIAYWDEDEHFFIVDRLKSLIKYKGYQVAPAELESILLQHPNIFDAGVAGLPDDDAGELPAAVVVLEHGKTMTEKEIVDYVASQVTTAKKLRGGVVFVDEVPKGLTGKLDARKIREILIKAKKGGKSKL
#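 Purified P. pyralis luciferase, 10 nM final, with Km-level 10 uM D-luciferin and 10 uM ATP in 50 mM Tris acetate pH 7.5, 10 mM Mg acetate, 0.01% Tween-20, 0.05% BSA; 6-point qHTS titration about 60 µM downward; luminescence read.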
# SMN2 splice enh = SMN2 splice variant enhancement | Potency, µM (titrated, usually from 46.1 µM), inactives show at the highest dose activity change, positive = activation, actives largely listed as activators | actives 2.8% (n = 210,000) | HEK293 SMN2-luciferase splicing reporter, luminescence, 30-36 h; also: % of control where 0% means no effect; nearly all actives have a fitted effect of over 55% in size
#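 qHTS luciferase splicing reporter: luminescence rises when SMN2 exon 7 is included in transfected HEK293 cells. Compound exposure lasted 30-36 h at 37C, with 4.5 mM final sodium butyrate as control, followed by a ONE-Glo read.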
# ELG1 genotox = genotoxicity induction in ELG1-luciferase HEK293T cells; HEK293T ELG1-luciferase reporter, luminescence, 16 h; Potency, µM (doses to about 46 µM), inactives show top-dose activity change, positive = activation, usual class: activators; actives 1.3% (n = 330,000); AID 504466; also: % of control where 0% means no effect; nearly all actives have a fitted effect of over 60% in size
#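 Step 1: seed 2,000 HEK293T ELG1-luciferase cells per well. Step 2: add compound or DMSO, incubate 16 hr at 37 °C. Step 3: ONE-Glo, 30 min at room temperature, read luminescence.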
# NPC1 prom act = NPC1 promoter activation; AID 485313; Huh7 NPC1 promoter luciferase reporter, 24 h; actives 2.4% (n = 320,000); Potency, µM (highest dose often 9.22 µM), inactives show at the top dose activation, hits mostly activators; also: % of control where 0% means no effect; nearly all actives have a fitted effect of over 60% in size
#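 Luciferase expression driven by the NPC1 promoter was measured in stably transfected Huh7 cells after a 24 h compound incubation, using a luciferase reagent and a luminescence read.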
# Rab9 promoter act = activates the Rab9 promoter. actives 2.8% (n = 320,000). Potency, µM (titrated, usually from 9.22 µM), inactives show at the top dose activation, negative = inhibition, most hits filed as activators. Huh7 Rab9 promoter-luciferase reporter, luminescence, 24 h; also: % of control where 0% means no effect; nearly all actives have a fitted effect of over 60% in size
#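 Steps: seed 1500 Huh7 Rab9-luc cells per well, rest 2 h at 37 °C; add compound in DMSO; incubate 24 h; add luciferase reagent, 10 min ambient; read luminescence.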
# The depositor's hits bear a star; ? = inconclusive; nt = not tested or not shown; [ ] = remark or other dose. In the library only some 7.4% were active in any assay of this set; here they are far more common. Calls follow the shape of the dose curve; as a rule, active = well fitted curve in the direction sought with a large enough effect; inconclusive = small, poorly fitted or top-dose-only effect, or another doubt; inactive = no such curve, though single readings can be large; an effect the other way counts as inactive or inconclusive. Potency is read from the fitted curve at half-maximal effect.
SMILES,FLuc counter,SMN2 splice enh,ELG1 genotox,NPC1 prom act,Rab9 promoter act
CC(C)N(C(C)C)S(=O)(=O)c1ccc(N2CCc3ccccc3C2)nc1,13.5µM*,nt,?,?,3.98µM*
NC(=O)c1cnn(-c2ccc3ccccc3c2)c1N,?,17.8µM*,?,26.5%,3.98µM*
CN(C)S(=O)(=O)c1ccc(C(=O)Nc2ccccc2F)cc1,-8.1%,10.9%,3.6%,6.4%,1.5%
CCOC(=O)c1ccc(NC(=O)C(C)Sc2nc(=O)cc(N)n2CCc2ccccc2)cc1 (centres undefined),-12.0%,7.3%,nt,nt,nt
COc1ccc(NC(=S)N/C(=N/CS(=O)(=O)c2ccccc2)c2ccccc2)cc1,2.69µM*,13.4%,?,2.82µM*,?
O=C(Nc1ccc(NC(=O)C2CCCCC2)cn1)c1ccco1,1.69µM*,nt,0.651µM*,0.708µM*,0.447µM*
CC(C)[C@H](CO)Nc1nc(Nc2ccc(Cl)c(C(=O)O)c2)c2ncn(C(C)C)c2n1,?,nt,1.7%,-6.5%,1.1%
COc1ccc(/C=N/N2C(=O)c3ccccc3C2=O)cc1,2.13µM*,-1.1%,-3.9%,0.6%,-0.9%
O=C(OCC1CC(c2ccccc2)=NO1)c1ccco1 (centres undefined),7.57µM*,nt,1.8%,-0.7%,1.3%
COc1cc(NC(=O)CCC(=O)Nc2ccc3nc(N4CCOCC4)cc(C)c3c2)cc(OC)c1OC,15.1µM*,nt,6.2%,24.1%,16.5%
CCC(Sc1nnc2c(n1)[nH]c1ccccc12)C(=O)Nc1ccccc1OC (centres undefined),?,-57.4%,nt,nt,nt
Cc1cc(NC(=O)/C=C/c2ccco2)ccc1NC(=O)c1ccccc1,?,nt,-0.3%,0.4%,9.8%
COc1ccccc1N1CCN(c2ncnc3c2oc2ccccc23)CC1,26.9µM*,nt,?,-24.4%,-20.2%
CC(C)(C)C1CCc2c(C(=O)NNC(=O)CCC(=O)O)csc2C1 (centres undefined),26.9µM*,-0.9%,1.5%,-2.0%,0.8%
CCOC(=O)c1cc2c(C)n(-c3ccc(OCC)cc3)c(C)c2ccc1=O,16.9µM*,-31.6%,-8.9%,0.5%,-3.7%
COc1ccc(-c2csc(=Nc3ccccc3)n2CCO)cc1,16.9µM*,-71.4%,?,21.4%,-4.8%
COc1ccc2c(c1)CCC/C2=N/OC(=O)c1ccccc1OC,13.5µM*,-16.6%,-1.7%,-5.8%,0.6%
CC(=O)c1cnc2c(-c3ccccc3)cnn2c1C,?,-2.8%,?,13.2%,9.5%
COc1ccccc1/C=C/C=N/NC(=O)c1ccccn1,8.49µM*,11.2µM*,-8.7%,2µM*,1.12µM*
Cc1cc(C)c2oc(C(=O)Nc3c(C)n(C)n(-c4ccccc4)c3=O)cc(=O)c2c1,-1.3%,-4.0%,nt,nt,nt
Cc1ccc2nc(NC(=O)c3cc(=O)c4cc(C)c(C)cc4o3)sc2c1,-7.8%,-5.0%,nt,nt,nt
COc1ccc(N2C(=O)c3cc4ccccc4cc3C2=O)cc1,-0.2%,nt,-1.0%,23.2%,1.4%
COc1ccc(NC(=O)CSc2nc3c(oc4ccccc43)c(=O)n2-c2ccc(C)c(C)c2)cc1,-7.8%,-1.5%,nt,nt,nt
CCOc1ccccc1NC(=O)C1CCN(c2nc(-c3ccc(OC)cc3)no2)CC1,-7.4%,nt,-8.0%,-4.5%,2.6%
COc1ccc(S(=O)(=O)N2CCC(C(=O)NCCc3ccccc3)CC2)cc1,2.7%,nt,0.1%,-0.3%,-2.1%
SMILES,FLuc counter,SMN2 splice enh,ELG1 genotox,NPC1 prom act,Rab9 promoter act
O=C(COC(=O)c1cccs1)NC12CC3CC(CC(C3)C1)C2,23.9µM*,8.1%,-1.3%,-2.6%,11.0%
O=C(c1cc(-c2ccncc2)nc2ccc(Cl)cc12)N1CCN(Cc2ccc3c(c2)OCO3)CC1,?,-7.0%,-17.8%,-1.2%,-9.4%
COc1ccc(-n2ccc3ccccc32)cc1,23.9µM*,nt,-0.1%,-7.2%,-1.6%[1.84 µM]
COc1cccc(NC(=O)c2ccc3c(c2)OCCO3)c1,0.675µM*,nt,2.06µM*,1.78µM*,0.708µM*
CC(C)(C)c1ccc(C(=O)Nc2ccc(Cl)cc2)cc1,?,3.55µM*,?,2.82µM*,1.41µM*
CCc1cccc(C)c1NC(=O)Nc1ccc2c(c1)OCO2,2.7%,20.9%,0.5%,-2.6%,0.7%
Nc1nc(Nc2ccccc2)nc2ccccc12,1.35µM*,14.1µM*,?,0.562µM*,0.631µM*
COc1ccc2nc(NC(=O)c3cc(=O)c4ccccc4o3)sc2c1,1.69µM*,20.8%,nt,nt,nt
C/C(=N\Nc1nccnc1Cl)c1ccc(Cl)c(Cl)c1,21.3µM*,nt,6.7%,17.6%,17.8%
Cc1ccsc1/C=C1\CCC(C2CCCC2)C1=O (centres undefined),2.13µM*,nt,?,2.82µM*,3.55µM*
CCOc1ccccc1OC(=O)CN1C(=O)c2ccccc2C1=O,2.6%,nt,1.9%,-4.4%,-3.3%
O=C(NCCCCNC(=O)c1ccc(F)cc1)c1ccc(F)cc1,1.1%,nt,3.4%,-2.9%,3.0%
O=C(Cc1nc2ccccc2[nH]c1=O)c1ccccc1,3.38µM*,11.2µM*,?,3.16µM*,1.41µM*
CC(C)CCN1C(=O)c2ccc(C(=O)Nc3ccc(O)cc3C(=O)O)cc2C1=O,19µM*,nt,-0.5%,0.7%,2.4%
O=C(Nc1cccc2ccccc12)C1CCCC1,4.0%,nt,0.6%,-0.1%,-2.7%
COc1ccc(N(CC(=O)N/N=C(\C)c2ccc(OC)c(OC)c2)S(=O)(=O)c2ccccc2)cc1,-2.3%,nt,?,-3.3%,-2.0%
CC(C)(C)C(=O)N1CCN(c2nc3ccc(Br)cc3s2)CC1,?,nt,4.8%,?,?
COc1ccccc1N(CC(=O)N1CCOCC1)S(C)(=O)=O,-3.3%,nt,0.2%,4.3%,-3.9%
COc1ccc(C(=O)NNC(=S)Nc2ccccc2)cc1,10.7µM*,11.2µM*,?,2.51µM*,0.562µM*
CCCCn1c(N)c(N(CC(C)C)C(=O)CSC(C)C(=O)Nc2cc(C)on2)c(=O)[nH]c1=O (centres undefined),8.7%,nt,0.5%,-1.5%,-7.1%
CCOC(=O)N1CCN(C(=O)c2cc3c(s2)-c2c(C)cccc2OC3)CC1,-4.2%,nt,-0.3%,1.2%,0.3%
CCOC(=O)c1ccc(NC(=O)CN2C(=O)C(C)SC(C)C2=O)cc1 (centres undefined),?,7.9%,-2.0%,-0.8%,0.4%
Clc1cccc(-n2ncc3c(NC4CCCCC4)ncnc32)c1,4.78µM*,nt,nt,nt,nt
COc1ccc(C2CC(=O)N(C)c3ccccc3S2)cc1 (centres undefined),23.9µM*,16.8%,18.3µM*,0.2%,8.7%
CN(C)CCCNc1cc(C(C)(C)C)nc2c(-c3ccc(Cl)cc3)cnn12,?,nt,8.2%,0.3%,-2.4%
O=C(c1ccc(Br)cc1)N1CCN(CCc2ccncc2)CC1,-7.1%,nt,nt,nt,nt
O=C(O)c1cccc(N/N=C/C2=C(Cl)c3cc(Cl)ccc3SC2)c1,1.35µM*,0.501µM*,0.58µM*,0.316µM*,0.794µM*
CNC(=S)N/N=C/c1ccccc1OCC(=O)O,-18.0%,nt,2.1%,-6.6%,-4.9%
O=C(NC(=S)N1CCOCC1)c1cc2ccccc2o1,-12.3%,nt,9.7%,8.2%,26.9%

# Screening results from PubChem BioAssay.
